Laboratory results: PubChem BioAssay AID2098 (Broad Institute, 2009)
Hit rate of the full screen: of about 300,000 compounds, about 2,300 (0.77%) were called active. The entries come from a sample that favours actives as a whole. Values without a mark were called inactive.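 The calls were made as follows: active = more than half of replicate wells show activity change below -50%, luminescence cut by over half; inconclusive = some wells, but at most half, below -50%; inactive = no replicate well below -50%.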

Assay: HSF1 inhibitors in luciferase reporter cells, primary screen, cell-based, NIH3T3, luminescence (AID 2098);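 also: luciferase reports HSF-1 transcriptional activity via heat shock element; 0% = median of DMSO wells and -100% = zero luminescence signal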
Details: NIH3T3-HGL HSE-luciferase, MG132-induced, luminescence 8 h; hits give low values; screened at 7.5 µM (by protocol)
`CC(=O)Nc1ccc(NC(=O)C(C)OC(=O)C2CC(=O)N(CCc3ccccc3)C2)cc1` (stereo unspecified) gave an activity change, negative = inhibition of -2.7%. `Cc1ccc(OCCNC(=O)CN2C(=O)NC3(CCCC3)C2=O)cc1` gave an activity change, negative = inhibition of -2.16%. `CCOC(=O)N1CCN(C(=O)CSc2nc(=O)n3cccc(C)c3n2)CC1` gave an activity change, negative = inhibition of -2.47%. In the case of `O=C(COC(=O)Cc1c[nH]c2ccccc12)NCCc1ccccc1`, the activity change, negative = inhibition is reported as -4.81%. For `Cc1cccc(-n2ncc(Cl)c(Cl)c2=O)c1`, the activity change, negative = inhibition was -95.3% (active). `O=C(COC(=O)c1ccc(S(=O)(=O)Nc2ccccc2)cc1)NCC1CCCO1` (stereo unspecified) gave an activity change, negative = inhibition of -11.9%. In the case of `Cn1cccc1C(=O)NNC(=O)COc1ccc(Br)cc1`, the activity change, negative = inhibition is reported as -3.17%. `COc1ccc(/C=N/NC(=O)Nc2ccc3nsnc3c2)c(OC)c1` gave an activity change, negative = inhibition of 15.1%. With `COc1ccc2[nH]c(=O)c(CN(Cc3cccnc3)S(=O)(=O)c3ccccc3F)cc2c1` the activity change, negative = inhibition was -52.3% (active). Work on `Cc1ccc2nc(SCC(=O)Nc3cccc4ccccc34)nc(=O)n2c1` yielded an activity change, negative = inhibition of 4.93%. Work on `CCOc1ccc(NC(=O)CN(C)C(=O)COc2cccc(CC)c2)cc1OCC` yielded an activity change, negative = inhibition of 3.71%. With `COc1ccc(NC(=O)/C(Cl)=C(/Cl)S(=O)Cc2ccc(C)cc2)cn1` (stereo unspecified) the activity change, negative = inhibition was -94.7% (active). For `Cc1ccc(C(=O)CN2C(=O)NC3(CCc4ccccc43)C2=O)c(C)c1` (stereo unspecified), the activity change, negative = inhibition was 6.44%. Work on `CCc1cccc(NC(=O)COC(=O)C2CCN(c3ccc(C(F)(F)F)cn3)CC2)c1` yielded an activity change, negative = inhibition of -4.52%. Molecule `Cc1c(NC(=O)CN(C)CC(=O)Nc2ccc(F)c(F)c2F)c(=O)n(-c2ccccc2)n1C` has an activity change, negative = inhibition of 1.95%. For `CCN1CCN(C(c2cccnc2)c2cc(Cl)c3cccnc3c2O)CC1` (stereo unspecified), the activity change, negative = inhibition was -81.5% (active). Molecule `CC(=O)NC1CCN(CC(=O)Nc2nccs2)CC1` has an activity change, negative = inhibition of 0.912%. For `COc1ccc(NC(=O)CN(C)C(=O)Cc2coc3cc(C)c(C)cc23)cc1`, the activity change, negative = inhibition was 7.31%. `COc1ccccc1C(=O)NC(=O)COC(=O)c1ccco1` showed an activity change, negative = inhibition of -2.8%. In the case of `NS(=O)(=O)c1ccc(CCNc2nc(C(F)(F)F)nc3ccccc23)cc1`, the activity change, negative = inhibition is reported as -2.88%. Molecule `CCN(CC(=O)Nc1ccc(NC(C)=O)cc1)C(=O)C1CC(=O)N(Cc2ccc(C)cc2)C1` (stereo unspecified) has an activity change, negative = inhibition of -0.586%. Work on `S=C(NCCc1ccccc1)NCC1CCCO1` (stereo unspecified) yielded an activity change, negative = inhibition of 14%. With `CCN(Cc1cc2cc(C)ccc2[nH]c1=O)S(=O)(=O)c1ccccc1` the activity change, negative = inhibition was -3.14%. Molecule `CC(Oc1ccc(F)cc1)C(=O)Nc1ccccc1C(=O)NC1CC1` (stereo unspecified) has an activity change, negative = inhibition of 5.48%. For `O=C1/C(=C\c2ccc(O)cc2)CCC1CNc1ccc(Cl)cc1` (stereo unspecified), the activity change, negative = inhibition was -5.88%. `CCC(=O)c1ccc(OCC(=O)OCC(=O)NC2CCCCCC2)cc1` showed an activity change, negative = inhibition of -9.22%. Molecule `COc1ccc(CC(=O)OC(C)C(=O)Nc2ccc(S(N)(=O)=O)cc2)cc1` (stereo unspecified) has an activity change, negative = inhibition of -3.68%. In the case of `CCOC(=O)c1cccnc1NC(=O)c1ccncc1`, the activity change, negative = inhibition is reported as -52.6% (active). In the case of `O=C(NNC(=O)c1ccc(-c2ccccc2)cc1)Nc1ccccc1`, the activity change, negative = inhibition is reported as -2.47%. `C=CCNc1ncnc2ccc(Br)cc12` gave an activity change, negative = inhibition of -13.4%. `CCOC(=O)N1CCN(C(=O)c2ccccc2SCC(=O)NCC2CCCCC2)CC1` showed an activity change, negative = inhibition of 6.98%. For `CCn1ccnc1CN(C)C(=O)c1cc(COc2ccc(-n3cncn3)cc2)on1`, the activity change, negative = inhibition was -9.56%. `C/C(=N\NC(=O)CC(C)C)c1c(C(F)(F)F)[nH]n(-c2nc3ccccc3s2)c1=O` showed an activity change, negative = inhibition of -6.15%. With `Cc1ccc(S(=O)(=O)N(NC2=NS(=O)(=O)c3ccccc32)C(=O)c2ccccc2)cc1` the activity change, negative = inhibition was -2.65%. For `CC1CCN(c2c(NCc3ccc(C(=O)NCc4ccccc4)cc3)c(=O)c2=O)CC1`, the activity change, negative = inhibition was -69.2% (active). For `O=C(NCCCn1ccnc1)C(=O)NCC1OCCN1S(=O)(=O)c1cc(F)ccc1F` (stereo unspecified), the activity change, negative = inhibition was -87.4% (active). For `COC(=O)c1ccc(OCC(O)CN(CCO)CC(O)Cn2ccc3ccccc32)cc1` (stereo unspecified), the activity change, negative = inhibition was -1.93%. `COC(=O)c1nc2n(n1)C(c1ccc([N+](=O)[O-])cc1)C(C(=O)Nc1ccc(Cl)cc1)=C(C)N2` (stereo unspecified) gave an activity change, negative = inhibition of -14.3%. For `O=C(Nc1cccnc1)c1noc2c1CCCCC2`, the activity change, negative = inhibition was -52.6% (active). `S=c1[nH]c(-c2cccs2)cn1-c1ccccc1` showed an activity change, negative = inhibition of 2.33%. Molecule `O=C1CC2(CCCC2)Oc2ccc(Cl)cc21` has an activity change, negative = inhibition of -9.81%. In the case of `O=C(O)CCn1c(O)c(C=C2N=c3ccccc3=N2)sc1=S`, the activity change, negative = inhibition is reported as -52.2% (active). In the case of `CCCCn1c(N)c(N(CCOC)C(=O)c2cccc(OCc3ccccc3)c2)c(=O)[nH]c1=O`, the activity change, negative = inhibition is reported as -6.51%. Work on `CCOC(=O)c1c(C)[nH]c(C)c1S(=O)(=O)N(C)CC(=O)Nc1ccccc1C` yielded an activity change, negative = inhibition of 4.41%. For `CCN(CC(=O)NCc1ccco1)S(=O)(=O)c1ccc(F)cc1`, the activity change, negative = inhibition was -5.85%. `O=c1c2ccccc2nc2n1C1(CCCCC1)Cc1ccccc1-2` gave an activity change, negative = inhibition of 15.3%. Work on `CC1COc2ccccc2N1C(=O)c1cccnc1Cl` (stereo unspecified) yielded an activity change, negative = inhibition of -2.12%. `COC(=O)[C@@]12CCCN1[C@H](c1ccc(-c3ccc(F)cc3)c(OC)c1)[C@H]1C(=O)N(C)C(=O)[C@H]12` showed an activity change, negative = inhibition of 20.6%. With `O=C(Nc1cccc2c1CCCC2)c1ccc(F)cc1` the activity change, negative = inhibition was -2.27%. For `O=C(c1cc(-c2ccco2)nc2ccccc12)N(Cc1nnc(-c2ccc(Cl)cc2)o1)C1CC1`, the activity change, negative = inhibition was 8.92%. For `COc1cc(Cl)ccc1OCc1cc(C(=O)N(C)CCc2c(C)n[nH]c2C)no1`, the activity change, negative = inhibition was 11.4%. For `O=C(NC(=S)Nc1ccccc1N1CCCCC1)c1ccc(F)cc1`, the activity change, negative = inhibition was -7.72%. `Cc1ccc(C(=O)C(C)OC(=O)Cc2n[nH]c(=O)c3ccccc23)cc1C` (stereo unspecified) showed an activity change, negative = inhibition of -5.5%. Molecule `O=C(Nc1cccnc1)c1cccc(S(=O)(=O)N2CCCC2)c1` has an activity change, negative = inhibition of -0.574%. For `CN(c1ccc2nc3ccccc3c(=O)n2n1)C1CCCCC1`, the activity change, negative = inhibition was -86.8% (active). For `CC[C@H]1CN2CCc3cc(OC)c(OC)cc3[C@@H]2C[C@@H]1C[C@H]1NCCc2cc(OC)c(OC)cc21`, the activity change, negative = inhibition was -74.7% (active). `CC(=O)O[C@H]1CC[C@@]2(C)[C@@H](CC[C@@H]3[C@@H]2CC[C@]2(C)[C@@H](C(C)(C)O)C[C@@H]32)C1` showed an activity change, negative = inhibition of -1.58%. Molecule `COc1cccc(NC(=O)C2CCCN(c3ncnc4c3nc3n4CCCCC3)C2)c1` (stereo unspecified) has an activity change, negative = inhibition of -3.75%. Work on `Cc1cccc(NC(=O)Nc2ccc(OCc3ccccc3)cc2)n1` yielded an activity change, negative = inhibition of 1.3%. For `COc1ccc(/C=N/NC(=O)c2ccc3c(c2)OCCO3)c(OC)c1`, the activity change, negative = inhibition was -61% (active). Molecule `COc1cc(C(=O)NN(CCC#N)C2=NS(=O)(=O)c3ccccc32)cc(OC)c1OC` has an activity change, negative = inhibition of -1.4%. With `COc1ccc(N(CC(=O)NC2CCCCCCC2)S(=O)(=O)c2c(C)nn(C)c2C)cc1` the activity change, negative = inhibition was -60.7% (active). `O=C(COc1ccccc1)Nc1ccc(C(=O)N2CCCC2)cc1` showed an activity change, negative = inhibition of -3.01%. For `CCOC(=O)/C(=C\c1ccc([N+](=O)[O-])cc1)C(=O)c1cc(C(C)=O)c(Nc2ccccc2)s1`, the activity change, negative = inhibition was -93.6% (active). `CC(Oc1ccc(F)cc1)C(=O)Nc1cc(S(=O)(=O)N2CCOCC2)ccc1N1CCN(C)CC1` (stereo unspecified) gave an activity change, negative = inhibition of -4.5%. `CC(=O)c1sc(N)nc1C` gave an activity change, negative = inhibition of 1.87%. Work on `O=C(NCCS(=O)(=O)NCc1ccc(Cl)cc1)c1ccccc1` yielded an activity change, negative = inhibition of 2.35%. In the case of `Cc1csc(SCC(=O)Nc2sccc2C#N)n1`, the activity change, negative = inhibition is reported as 9.14%. For `O=C1CCc2cc(S(=O)(=O)Nc3ccc(C(F)(F)F)cc3)cc3c2N1CC3`, the activity change, negative = inhibition was -0.158%. With `COc1cccc(CN(C)CC2CCCN(CCc3ccc(Cl)cc3)C2)c1OC` (stereo unspecified) the activity change, negative = inhibition was -81.7% (active). Work on `O=C(COC(=O)c1cccs1)Nc1ccccc1Cl` yielded an activity change, negative = inhibition of 4.76%. Molecule `Cc1ccc(C)c(N2CCN(C(=O)CCCCn3c(=O)[nH]c4ccccc4c3=O)CC2)c1` has an activity change, negative = inhibition of 1.8%. With `CC1COc2ccccc2N1S(=O)(=O)c1ccccc1` (stereo unspecified) the activity change, negative = inhibition was -6.19%. With `COc1cc(/C=N/NC(=O)c2cc(C)n(-c3ccc(F)cc3)c2C)cc(OC)c1O` the activity change, negative = inhibition was -15.3%. For `CCOC(=O)c1cc(NC(=O)c2cccnc2)ccn1`, the activity change, negative = inhibition was -72.9% (active). For `CN1CCN(c2cc(=O)n(-c3ccc(Cl)cc3)c(=O)[nH]2)CC1`, the activity change, negative = inhibition was -10.9%. `CCCc1cc(=O)[nH]c2nnc(SCC(=O)Nc3nnc(SCC)s3)n12` gave an activity change, negative = inhibition of -2.82%. In the case of `COc1cc(C(=O)N(C)Cc2cccc(OC)c2OC)ccc1OCC(=O)Nc1cccc(C(F)(F)F)c1`, the activity change, negative = inhibition is reported as -3.36%. For `Cc1ccc(S(=O)(=O)N2CCN(C(=O)c3ccc(-n4cncn4)c([N+](=O)[O-])c3)CC2)cc1`, the activity change, negative = inhibition was -4.92%. Molecule `CC(=O)N/C(=C\c1ccccc1)C(=O)OC(C)C(=O)N(C)c1ccccc1` (stereo unspecified) has an activity change, negative = inhibition of 1.34%. In the case of `CCOc1ccc(OCc2cccc(C(=O)N(CC)CC)c2)cc1`, the activity change, negative = inhibition is reported as -51.8% (active). Molecule `Cc1cccc(N2CCN(C(c3ccc(N(C)C)cc3)c3nnnn3C(C)(C)C)CC2)c1C` (stereo unspecified) has an activity change, negative = inhibition of -2.19%. Molecule `Cn1c(=O)c2ccccc2n(CC(=O)Nc2ccc3c(c2)OCCO3)c1=O` has an activity change, negative = inhibition of -3.8%. For `O=S(=O)(Nc1ccc(-c2ccc(N3CCOCC3)nn2)cc1)c1cc(Cl)ccc1Cl`, the activity change, negative = inhibition was 11.6%. For `COc1ccc(NC(=O)c2cc(-c3ccc(C)cc3)on2)cc1`, the activity change, negative = inhibition was -1.83%. `Cc1cc(C(=O)OC(C)C(=O)NC2CCCCC2C)c(C)o1` (stereo unspecified) showed an activity change, negative = inhibition of 3.94%. For `COC(=O)c1ccc(NS(=O)(=O)c2cc3c4c(c2)C(C)C(=O)N4CCC3)cc1` (stereo unspecified), the activity change, negative = inhibition was -0.43%. With `COc1ccc(C(=O)N/N=C2\CCS(=O)(=O)c3ccc(F)cc32)cc1OC` the activity change, negative = inhibition was 9.4%. With `COc1ccc(-c2nc(-c3ccccc3)no2)c(OC)c1` the activity change, negative = inhibition was -66.8% (active). With `CCc1ccc(NC(=O)CC2C(=O)NCCN2C(=S)Nc2ccccc2)cc1` (stereo unspecified) the activity change, negative = inhibition was -1.21%. For `COc1cc2c(cc1OC)C(Cc1cc(OC)c(OC)cc1[N+](=O)[O-])=NCC2`, the activity change, negative = inhibition was -5.53%. `CCCN(CCc1ccccc1)C1CCc2c(O)cccc2C1` (stereo unspecified) showed an activity change, negative = inhibition of 7.71%. `Cc1ccc(C)c(OCCC(=O)OCC(=O)c2ccc3c(c2)NC(=O)CO3)c1` showed an activity change, negative = inhibition of 1.77%. In the case of `CCC(=O)N(Cc1cc2cc(OC)ccc2[nH]c1=O)c1ccccc1C`, the activity change, negative = inhibition is reported as -6.72%. Molecule `COc1ccc(S(=O)(=O)N2CCCC2CNC(=O)C(=O)NC2CC2)cc1` (stereo unspecified) has an activity change, negative = inhibition of -3.82%. In the case of `CCn1cc(CN2CCC(C(=O)Nc3cccc(-c4cccc(Cl)c4)c3)CC2)c(C)n1`, the activity change, negative = inhibition is reported as -68.5% (active).
